In PubChem BioAssay AID1159580 (chemical genetic matrix, 2015):
Values joined by “and” are separate entries in the source; they are usually repeats but may differ in a detail not shown here. Identical values can stand only once. The whole screen tested about 5,500 compounds, of which about 2,000 (36%) were called active. Not shown: some 18% with an inconclusive outcome. Rule as the data show it: active = normalized growth mostly below about 0.91 (no sharp cut-off); inconclusive = no clear call, values can overlap the other calls; inactive = mostly above about 0.92. The list shows a part of the results.

Assay: chemical genetic growth profiling, strain panel (AID 1159580);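 also: tested at 20 µM; growth read once vehicle control cultures reached saturation at 30 °C; 1 = growth at the plate median or of vehicle wells; lower values mean less growth of the strain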
Details: growth OD

Measured: normalized growth

CN(C)CCC(c1ccccc1)c1ccccn1 (centres undefined)
inactive: S. cerevisiae deletion strains, locus YJR066W, strain TOR1, hits give low values 0.93 | S. cerevisiae deletion strains, locus YJR075W, strain HOC1, hits give low values 1.01 and 0.951 | S. cerevisiae deletion strains, locus YKL009W, strain mrt4, hits give low values 1.03 | S. cerevisiae deletion strains, locus YKL068W, hits give low values 1 | S. cerevisiae deletion strains, locus YKL085W, strain MDH1 (second series), hits give low values 1.01 | S. cerevisiae deletion strains, locus YKL085W, strain MDH1, hits give low values 1.01 | S. cerevisiae deletion strains, locus YKL160W, strain elf1, hits give low values 1.01 | S. cerevisiae deletion strains, locus YKL190W, strain CNB1, hits give low values 1.01 | S. cerevisiae deletion strains, locus YKR001C, strain vps1, hits give low values 1 | S. cerevisiae deletion strains, locus YKR026C, strain gcn3, hits give low values 1.03 | S. cerevisiae deletion strains, locus YKR091W, strain srl3, hits give low values 1 | S. cerevisiae deletion strains, locus YLL001W, strain dnm1, hits give low values 1.02 | S. cerevisiae deletion strains, locus YLL026W, hits give low values 1.02 | S. cerevisiae deletion strains, locus YLL041C, strain sdh2, hits give low values 1.02 | S. cerevisiae deletion strains, locus YLR027C, strain aat2, hits give low values 1.01 | S. cerevisiae deletion strains, locus YLR039C, strain RIC1, hits give low values 1.05 | S. cerevisiae deletion strains, locus YLR058C, strain SHM2, hits give low values 1 | S. cerevisiae deletion strains, locus YLR102C, strain apc9, hits give low values 1 | S. cerevisiae deletion strains, locus YLR113W, strain HOG1, hits give low values 0.981 | S. cerevisiae deletion strains, locus YLR221C, strain rsa3, hits give low values 1.01 | S. cerevisiae deletion strains, locus YLR258W, strain gsy2, hits give low values 1.01 | S. cerevisiae deletion strains, locus YLR262C, strain YPT6 (second series), hits give low values 1.03 | S. cerevisiae deletion strains, locus YLR262C, strain YPT6, hits give low values 1.01 | S. cerevisiae deletion strains, locus YLR268W, strain sec22, hits give low values 1.04 | S. cerevisiae deletion strains, locus YLR320W, strain mms22, hits give low values 1.01 | S. cerevisiae deletion strains, locus YLR330W, strain CHS5, hits give low values 1.01 | S. cerevisiae deletion strains, locus YLR342W, strain FKS1 (second series), hits give low values 1.03 | S. cerevisiae deletion strains, locus YLR342W, strain FKS1, hits give low values 1.01 | S. cerevisiae deletion strains, locus YLR357W, strain rsc2, hits give low values 1.02 | S. cerevisiae deletion strains, locus YLR370C, strain arc18, hits give low values 1.02 | S. cerevisiae deletion strains, locus YLR371W, strain rom2, hits give low values 1.01 | S. cerevisiae deletion strains, locus YLR384C, strain iki3, hits give low values 1.01 | S. cerevisiae deletion strains, locus YLR418C, strain cdc73, hits give low values 0.995 | S. cerevisiae deletion strains, locus YML016C, strain PPZ1, hits give low values 1 | S. cerevisiae deletion strains, locus YML032C, strain rad52, hits give low values 1.01 | S. cerevisiae deletion strains, locus YML120C, strain ndi1, hits give low values 1.01 | S. cerevisiae deletion strains, locus YML124C, strain tub3, hits give low values 1 | S. cerevisiae deletion strains, locus YMR058W, strain fet3, hits give low values 1.02 | S. cerevisiae deletion strains, locus YMR078C, strain ctf18, hits give low values 1.01 | S. cerevisiae deletion strains, locus YMR125W, strain sto1, hits give low values 1.01 | S. cerevisiae deletion strains, locus YMR129W, hits give low values 1.01 | S. cerevisiae deletion strains, locus YMR205C, strain PFK2, hits give low values 1.01 | S. cerevisiae deletion strains, locus YMR223W, strain ubp8, hits give low values 0.983 | S. cerevisiae deletion strains, locus YMR231W, strain pep5, hits give low values 1.02 | S. cerevisiae deletion strains, locus YMR263W, strain SAP30, hits give low values 1 and 0.998 | S. cerevisiae deletion strains, locus YMR307W, strain GAS1, hits give low values 1.03 and 0.977 | S. cerevisiae deletion strains, locus YNL067W, strain RPL9B, hits give low values 0.996 | S. cerevisiae deletion strains, locus YNL071W, strain lat1, hits give low values 1.01 | S. cerevisiae deletion strains, locus YNL128W, strain TEP1, hits give low values 1.02 | S. cerevisiae deletion strains, locus YNL175C, strain NOP13, hits give low values 1.01 | S. cerevisiae deletion strains, locus YNL183C, strain NPR1, hits give low values 0.939 | S. cerevisiae deletion strains, locus YNL197C, strain WHI3, hits give low values 1.01 | S. cerevisiae deletion strains, locus YNL209W, strain ssb2, hits give low values 1.02 | S. cerevisiae deletion strains, locus YNL224C, strain SQS1, hits give low values 1 | S. cerevisiae deletion strains, locus YNL233W, strain BNI4, hits give low values 1 | S. cerevisiae deletion strains, locus YNL248C, strain rpa49, hits give low values 1 | S. cerevisiae deletion strains, locus YNL250W, strain rad50, hits give low values 0.997 | S. cerevisiae deletion strains, locus YNL271C, strain bni1, hits give low values 0.993 | S. cerevisiae deletion strains, locus YNL298W, strain CLA4, hits give low values 1.01 | S. cerevisiae deletion strains, locus YNL307C, strain MCK1, hits give low values 1.01 | S. cerevisiae deletion strains, locus YNL322C, strain KRE1 (second series), hits give low values 1.01 | S. cerevisiae deletion strains, locus YNR049C, strain mso1, hits give low values 1.02 | S. cerevisiae deletion strains, locus YNR052C, strain pop2, hits give low values 1.01 | S. cerevisiae deletion strains, locus YOL006C, strain TOP1, hits give low values 0.993 | S. cerevisiae deletion strains, locus YOL012C, strain htz1 2.13 | S. cerevisiae deletion strains, locus YOL147C, strain pex11, hits give low values 1 | S. cerevisiae deletion strains, locus YOR001W, strain rrp6, hits give low values 0.988 | S. cerevisiae deletion strains, locus YOR061W, strain CKA2, hits give low values 1 | S. cerevisiae deletion strains, locus YOR069W, strain VPS5, hits give low values 1.01 | S. cerevisiae deletion strains, locus YOR070C, strain gyp1, hits give low values 1.01 | S. cerevisiae deletion strains, locus YOR080W, strain dia2, hits give low values 1.01 | S. cerevisiae deletion strains, locus YOR083W, strain WHI5 (second series), hits give low values 1.03 | S. cerevisiae deletion strains, locus YOR083W, strain WHI5, hits give low values 1.01 | S. cerevisiae deletion strains, locus YOR106W, strain vam3, hits give low values 1 | S. cerevisiae deletion strains, locus YOR136W, strain idh2, hits give low values 0.99 | S. cerevisiae deletion strains, locus YOR144C, strain elg1, hits give low values 0.995 | S. cerevisiae deletion strains, locus YOR184W, strain ser1, hits give low values 1.01 | S. cerevisiae deletion strains, locus YOR231W, strain MKK1, hits give low values 0.981 | S. cerevisiae deletion strains, locus YOR265W, strain rbl2, hits give low values 1 | S. cerevisiae deletion strains, locus YOR270C, strain vph1, hits give low values 0.997 | S. cerevisiae deletion strains, locus YOR290C, strain snf2, hits give low values 1.04 | S. cerevisiae deletion strains, locus YOR316C, strain cot1, hits give low values 1 | S. cerevisiae deletion strains, locus YPL051W, strain arl3, hits give low values 1.01 | S. cerevisiae deletion strains, locus YPL055C, strain LGE1, hits give low values 0.985 | S. cerevisiae deletion strains, locus YPL078C, strain atp4, hits give low values 1.01 | S. cerevisiae deletion strains, locus YPL106C, strain sse1, hits give low values 1 | S. cerevisiae deletion strains, locus YPL240C, strain hsp82, hits give low values 0.989 | S. cerevisiae deletion strains, locus YPL256C, strain CLN2, hits give low values 0.928 | S. cerevisiae deletion strains, locus YPR119W, strain clb2, hits give low values 1 | S. cerevisiae deletion strains, locus YPR141C, strain kar3, hits give low values 0.994 | S. cerevisiae deletion strains, locus YPR163C, strain tif3, hits give low values 1.01 | S. cerevisiae deletion strains, locus YPR167C, strain met16, hits give low values 0.999 | S. cerevisiae deletion strains, strain wtn01, hits give low values 1 | S. cerevisiae strains, strain wild type, hits give low values 1.01
